Several values for one entry are separate records, joined by “and”; a condition that tells them apart may be missing. Equal values may be shown once. Records with an inconclusive call do not appear. More than one record can exist for a structure, and the calls need not agree. Activity calls are given as the source filed them. The calls were made as follows: active = hit-call score of the fitted dose curve at least 0.9, where 1 is the maximum; inconclusive = response in the unintended direction; inactive = score below 0.9.

Here are results for 38 molecules from PubChem BioAssay (EPA / NIEHS).

Chain of Cellular tumor antigen p53 (Homo sapiens) (P04637 whole entry, looked up, the tested form may be a part): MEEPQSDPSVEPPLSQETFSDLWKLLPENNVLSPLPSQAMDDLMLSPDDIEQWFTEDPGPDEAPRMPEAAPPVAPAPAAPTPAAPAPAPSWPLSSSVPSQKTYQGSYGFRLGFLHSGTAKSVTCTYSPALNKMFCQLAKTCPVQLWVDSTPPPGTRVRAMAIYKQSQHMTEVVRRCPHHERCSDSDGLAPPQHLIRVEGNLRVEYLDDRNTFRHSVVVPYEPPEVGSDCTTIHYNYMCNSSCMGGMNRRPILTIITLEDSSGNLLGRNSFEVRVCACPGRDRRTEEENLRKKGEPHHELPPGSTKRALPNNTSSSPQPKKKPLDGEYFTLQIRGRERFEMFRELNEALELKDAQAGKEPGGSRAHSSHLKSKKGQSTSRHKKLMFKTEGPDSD

The test addresses Cellular tumor antigen p53 (Homo sapiens) (UniProt P04637). Briefly: TOX21_p53_BLA_p3_ratio: Tox21 HCT-116 p53 Agonism Beta-lactamase Assay, Ratio, Phase 3 (AID 2283596). The text has this:
TOX21_p53_BLA_p3 is a cell-based, single-readout assay that uses HCT116, a human intestinal cell line, […] in a 1536-well plate.TOX21_p53_BLA_p3_ratio is an assay readout measuring reporter gene via receptor activity and designed using inducible reporter (beta lactamase induction) detected with GAL4 b-lactamase reporter gene. The signal is derived from the ratio of cleaved (ch2) to uncleaved (ch1) reporter gene substrate used as the measure of target activity.Data from the assay component TOX21_p53_BLA_p3_ratio was analyzed into 1 assay endpoint. This assay endpoint, TOX21_p53_BLA_p3_ratio, was analyzed in the positive analysis fitting direction relative to DMSO as the negative control and baseline of activity. Using a type of inducible reporter, gain-of-signal activity can be used to understand changes in the reporter gene as they relate to the gene TP53. Furthermore, this assay endpoint can be referred to as a primary readout, because this assay has produced multiple assay endpoints where this ratio serves a reporter gene function to understand target activity. To generalize the intended target to other relatable targets, this assay endpoint is annotated to the DNA binding intended target family, where the subfamily is tumor suppressor.
Thawing Method: Place 14 mL of pre-warmed thaw medium into a 15 mL of conical tub. Remove the vial of cells to be thawed from liquid nitrogen and thaw rapidly by placing at 37C in a water bath with gentle agitation for 1-2 minutes. Decontaminate the vial by wiping with 70% ethanol before opening in a biological safety cabinet. Transfer the vial contents drop-wise into 14 mL of thaw medium in a sterile 15-mL conical tub. Centrifuge cells at 900 rpm for 4 minutes and resuspend in thaw medium. Transfer contents to the T75 tissue culture flask containing Thaw Medium and place flask in a humidified 37C/5% CO2 incubator. Switch to growth medium at first passage.Propagation Method: Aspirate medium, rinse once in DPBS, add 0.25% Trypsin/EDTA and swirl to coat the cell evenly. Add an equal volume of Growth Medium to inactivate Trypsin after 2-3 minutes incubation at 37C. Centrifuge cells at 900 rpm for 4 minutes and resuspend in growth medium. Cell should be passage or fed at least twice a week.Assay Protocol: Harvest cells from culture in growth medium and resuspend in assay medium. 2.2 Dispense 4000 cells/5 uL/well into 1536-well black/clear bottom plates using a Multidrop dispenser. After the cells were incubated at 37C for 5 hours, 23 nL of compounds dissolved in DMSO were transferred to the assay plate by a PinTool resulting in a 217-fold dilution. Incubate the plates for 16 hours at 37C, 5% CO2. Add 1 uL of 6X LiveBLAzer FRET B/G (CCF4-AM) Substrate Mixture to each well using a BioRAPTR dispenser and incubate the plates at room temperature for 2 hours. Measure fluorescence intensity at 460 and 530 nm emission and 405 nm excitation by an Envision detector. Data is expressed as the ratio of 460nm/530nm emissions. Add 4 uL of Cell-titer Glo to each well using BioRAPTR and incubate the plates at room temperature for 2 hours. Measure fluorescence intensity by a VewLux plate reader.
With `Fc1ccc(Oc2ccnc3cc(Cl)cc(Cl)c23)cc1`, the AC50 was 89.1 µM (active). With `CC1=C(C(=O)Nc2ccccc2)SCCO1`, the outcome was inactive. As to `CCCCC(CC)COC(=O)c1ccccc1C(=O)OCC(CC)CCCC` (stereo not given), the result was inactive. For the molecule `CCCCNC(=O)OCC#CI`, the AC50 is 59.5 µM (active) and 78 µM (active). With `CCNc1nc(Cl)nc(NCC)n1`, the result was inactive. With `COc1nc(NC(C)C)nc(NC(C)C)n1`, the result was inactive.

Turning to `COc1cnc(OC)n2nc(NS(=O)(=O)c3c(OCC(F)F)cccc3C(F)(F)F)nc12`, the result was inactive.

Take `CCCC1COC(Cn2cncn2)(c2ccc(Cl)cc2Cl)O1` (stereo not given): the result was inactive.

Take `Cc1cc(Cl)ccc1OCC(=O)O`: the result was inactive. With `CC(C)Oc1cc(-n2nc(C(C)(C)C)oc2=O)c(Cl)cc1Cl`, the outcome was inactive. `COC(=O)c1ccccc1C(=O)OC`: the outcome was inactive.

Turning to `C=CC1(C)OC(=O)N(c2cc(Cl)cc(Cl)c2)C1=O` (stereo not given), the result was inactive.

Take `CC(C)C1(C)N=C(c2nc3ccccc3cc2C(=O)O)NC1=O` (stereo not given): the result was inactive. On to `C#CCOS(=O)OC1CCCCC1Oc1ccc(C(C)(C)C)cc1` (stereo not given), for which the outcome was inactive and the AC50 was 2.53 µM (active). Turning to `CC1COC(Cn2cncn2)(c2ccc(Oc3ccc(Cl)cc3)cc2Cl)O1` (stereo not given), the AC50 was 46.1 µM (active). As for `CC(C)(C)c1ccc(CSc2cnn(C(C)(C)C)c(=O)c2Cl)cc1`, the outcome was inactive. For `CCOc1cc(Oc2ccc(C(F)(F)F)cc2Cl)ccc1[N+](=O)[O-]`, the result was inactive.

As to `C=CCC1=C(C)C(OC(=O)C2C(C=C(C)C)C2(C)C)CC1=O` (stereo not given), the result was inactive.

In the case of `Oc1ccccc1-c1ccccc1`, the outcome was inactive.

In the case of `CCOC(=O)CC(SP(=S)(OC)OC)C(=O)OCC` (stereo not given), the outcome was inactive.

Turning to `O=C(O)COc1nc(Cl)c(Cl)cc1Cl`, the result was inactive.

Turning to `N#CC(CCc1ccc(Cl)cc1)(Cn1cncn1)c1ccccc1` (stereo not given), the result was inactive. In the case of `CN(C)C(=S)SSC(=S)N(C)C`, the AC50 was 29.3 µM (active) and the result was inactive. Take `CNC(=S)S`: the result was inactive. On the same count and under the same terms, next, `C=CCC1=C(C)[C@@H](OC(=O)[C@@H]2[C@@H](C=C(C)C)C2(C)C)CC1=O`: “inactive”; `COP(N)(=O)SC` (stereo not given): “inactive”. The same measure, in the same setting: to `CS/C(C)=N/OC(=O)N(C)SN(C)C(=O)O/N=C(\C)SC` belongs “inactive”; to `CON(C)C(=O)Nc1ccc(Cl)c(Cl)c1`, “inactive”; to `CCc1nn(C)c(C(=O)NCc2ccc(C(C)(C)C)cc2)c1Cl`, “inactive”. Turning to `COC(=O)N(OC)c1ccccc1COc1ccn(-c2ccc(Cl)cc2)n1`, the concentration at half-maximal activity (AC50) was 1.51 µM (active).

Consider `CC(Oc1ccc(Cl)cc1Cl)C(=O)O` (stereo not given), for which the result was inactive.

Regarding `CCOP(=S)(OCC)SCn1c(=O)oc2cc(Cl)ccc21`, the outcome was inactive.

Take `Cc1c(F)c(F)c(COC(=O)C2C(/C=C(\Cl)C(F)(F)F)C2(C)C)c(F)c1F` (stereo not given): the outcome was inactive. The same measure, in the same setting: next, `COc1ccc(C(c2ccc(OC)cc2)C(Cl)(Cl)Cl)cc1`: “inactive”; `CCON=C(CC)C1=C(O)CC(c2c(C)cc(C)cc2C)CC1=O` (stereo not given): “inactive”. `O=C(Nc1ccccc1)Nc1ccnc(Cl)c1`: the AC50 was 46.1 µM (active). For the molecule `N#Cc1nn(-c2c(Cl)cc(C(F)(F)F)cc2Cl)c(N)c1S(=O)C(F)(F)F` (stereo not given), the result was inactive. On to `Cc1ccc(-c2c(Cl)nc(C#N)n2S(=O)(=O)N(C)C)cc1`, for which the half-maximal activity concentration (AC50) was 12.1 µM (active).
